LGR2 antag – inhibitors of bursicon-induced Drosophila LGR2 receptor cAMP signaling; HEK293 LGR2, CRE-luciferase, bursicon-stimulated, 4 h; inhibition, % at 9.99 µM; actives 0.35% (n = 380,000); AID 720647;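 active = drop in luminescence signal, shown as inhibition above about 50% in the replicate tests, limit read from the data, passing the limit was not always enough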;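 note: agonist challenge used bursicon conditioned medium at about half maximal strength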
HSP90 refold inh – inhibitors of HSP90 luciferase refolding in rabbit reticulocyte lysate; actives 0.91% (n = 290,000); AID 1789; inhibition, % at 5.6 µM; luciferase refolding luminescence, 3 h;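 active = inhibition above the screen-wide mean plus 3 SD, computed separately per campaign, cut at about 16% in these data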;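 note: 0% = DMSO wells and 100% = 60 µM geldanamycin wells; inhibitors lower the luminescence because luciferase stays unfolded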
TROY signal inh – inhibitors of TROY-dependent NF-kB signaling | actives 0.98% (n = 360,000) | AID 1347056 | inhibition, % at 10 µM | Q293 LMP1-TROYcd NF-kB luciferase reporter, 4 h;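 active = compounds whose plate-normalised and pattern-corrected inhibition of the luciferase reporter signal at the single screening dose is 50% or more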
TWEAK-Fn14 inh – TWEAK-Fn14 signaling inhibition; TWEAK-stimulated Fn14 reporter cells, luciferase luminescence, 8 h; inhibition, % at 10 µM; actives 2% (n = 360,000); in the data active = inhibition above about 50%
Numbers without * were called inactive; nt = no result shown. Most compounds without a hit are left out; they make up all but 2.2% or so of the library.

SMILES | LGR2 antag | HSP90 refold inh | TROY signal inh | TWEAK-Fn14 inh
COc1cccc(NC(=O)NNC(=O)C(C)Oc2ccc3ccccc3c2)c1 (stereo not drawn) | 7 | -7 | -15 | -12
O=C(O)[C@H]1[C@H](CO)[C@H]2Cn3c(ccc(-c4ccccc4)c3=O)[C@H]2N1CCc1ccccc1 | 7 | nt | nt | nt
CCS(=O)(=O)c1ncc(Cl)c(C(=O)Nc2ccccc2OC)n1 | 12 | -4 | 73* | 95*
Cc1ccc(S(=O)(=O)Nc2ccc3c(c2)C(=O)N([C@@H](C)CO)C[C@@H](C)[C@H](CN(C)C(=O)c2ccccc2)OCCCC[C@@H](C)O3)cc1 | -24 | nt | nt | nt
Cc1ccc(C2C3=C(CC(C)(C)CC3=O)NC3=C2C(=O)CC(C)(C)C3)o1 | nt | -3 | nt | 84*
O=C(/C=C/Nc1ccccc1F)c1cccs1 | 80* | -5 | -14 | 64*
CC1CCN(c2ccc(-c3cccc(NC(=O)c4ccco4)c3)nn2)CC1 | -26 | nt | 22 | 53*
O=C(Oc1c(-c2ccccc2Cl)oc2ccccc2c1=O)c1ccc(Cl)cc1 | 7 | -4 | 37 | 50*
O=C(CNc1cccc2ccccc12)N/N=C/c1ccc([N+](=O)[O-])cc1 | -5 | 3 | -1 | 82*
CN(Cc1ccccc1)C(=O)c1cccc(NC(=O)Cc2ccc(NC(=O)C3CCN(C(=O)CCc4ccccc4)CC3)cc2)c1 | 18 | nt | 57* | 85*
O=c1c2ccccc2nc2c3ccccc3cnn12 | -2 | 1 | -100 | -38
COc1cccc(-c2cn(CC[C@H]3CC[C@@H](NC(=O)CC4CC4)[C@H](CO)O3)nn2)c1 | 1 | nt | nt | nt
COc1ccc(CNC(=O)c2sc(=O)n(Cc3ccc(C)cc3)c2C)cc1OC | -46 | nt | 15 | 5
CCOc1ccc(N2C(=O)CSC2=S)cc1 | 18 | 1 | 23 | 33
N/C(=N\OC(=O)c1cccs1)c1ccc(Cl)cc1 | -22 | -5 | -41 | -26
O=C(Nc1cccc(-c2csc(Nc3ccc(Cl)cc3)n2)c1)c1cc([N+](=O)[O-])cc(C(F)(F)F)c1 | 4 | nt | 3 | 51*
CC(C)[C@H](NC(=O)c1ccccc1Cl)C(=O)Nc1nc(-c2ccccn2)cs1 | 10 | -1 | 0 | 21
COc1ccc(C(=O)CC(Sc2ccccc2N)c2ccc(OC)cc2)cc1 (stereo not drawn) | 68* | nt | 13 | 80*
C[C@@H]1CN([C@@H](C)CO)C(=O)CCCn2cc(nn2)CO[C@@H]1CN(C)Cc1ccc(O)cc1 | -2 | nt | nt | nt
COc1cc(NC(=O)Cn2nc(C(F)(F)F)c3c2CCCC3)cc(OC)c1OC | nt | 0 | nt | 66*
O=C(NCCN1C(=O)S/C(=C\c2ccc(Cl)c(Cl)c2)C1=O)C1COc2ccccc2O1 (stereo not drawn) | 6 | -3 | 23 | 29
COCC(=O)N[C@H]1CC[C@H](CC(=O)NCc2ccccc2OC)O[C@H]1CO | -7 | nt | nt | nt
COc1ccc(-c2cc(=O)oc3cc(OC(=O)C4CCCCC4)ccc23)cc1 | 11 | 0 | 22 | 54*
O=C(O)CSCC(=O)Nc1ccc(Cl)cc1C(F)(F)F | -8 | 2 | 3 | -49
CCn1c(=NC(=O)CCS(=O)(=O)c2ccccc2)sc2cccc(OC)c21 | 1 | -1 | 41 | 58*
SMILES | LGR2 antag | HSP90 refold inh | TROY signal inh | TWEAK-Fn14 inh
O=C(NCc1ccco1)/C(=C/c1ccco1)NC(=O)c1ccco1 | 20 | 1 | 11 | 21
Cc1ccc2oc(NC3=NC4(CCCC4)C4=C(CCCC4=O)N3)nc2c1 | -2 | nt | 9 | 52*
O=[N+]([O-])c1ccc(-n2nnnc2-c2ccccc2)cc1 | 17 | -1 | 4 | 9
COc1ccc([C@H]2CC(=O)C=C(c3ccnc4ccc(Cl)cc34)C2)cc1 | 10 | nt | 39 | 52*
COc1ccc(C2CC3(O)CC(C#N)(C(=O)N3)C2(C#N)C#N)cc1 (stereo not drawn) | -4 | 2 | 82* | 91*
CC[C@@H]1CCC[C@@H](O)[C@@H](C)C(=O)O[C@H](C)[C@@H](C)C/C=C(C)/C(OC)=C\C(=O)N(C)C([C@@H](C)CC)C(=O)N(C)[C@@H](C(C)C)C(=O)N(C)[C@@H](COC)C(=O)N2CCC[C@H]2C(=O)N(C)[C@@H](C(C)C)C(=O)N2CCC[C@H]2C(=O)O1 (stereo partly drawn) | 26 | nt | 47 | 77*
COc1ccc(S(=O)(=O)N2CCN(C(=O)COc3ccc4c(C)cc(=O)oc4c3)CC2)cc1 | nt | 0 | nt | nt
C[C@@H]1CN([C@@H](C)CO)C(=O)c2cccc(NS(=O)(=O)c3cn(C)cn3)c2O[C@H]1CN(C)Cc1ccccc1 | -2 | nt | nt | nt
C[C@@H]1CN([C@H](C)CO)C(=O)c2cc(C#CC3CCCC3)cnc2O[C@@H]1CN(C)Cc1ccncc1 | 10 | nt | nt | nt
CC(C)NC(=O)Nc1cccc2c1O[C@@H](CN(C)C(=O)NC1CCCCC1)[C@@H](C)CN([C@@H](C)CO)C2=O | -8 | nt | nt | nt
Cc1c(/C=C/C(=O)c2ccccc2)cnn1C | nt | 1 | -62 | -2

Screens: PubChem, several laboratories
